Experimental data published in PubChem BioAssay (Tox21).
Values joined by “and” are separate entries in the source; they are usually repeats but may differ in a detail not shown here. Equal entries are not always repeated. Inconclusive results are not listed. The source holds several records for some structures; these can differ, active in one and inactive in another. Active and inactive are the calls of the source. Unless noted, calls follow the shape of the dose curve; as a rule, active = well fitted curve in the direction sought with a large enough effect in the repeat runs; inconclusive = weak or mixed curves; inactive = no such curve, though single readings can be large; an effect the other way counts as inactive or inconclusive.

Tests used:
[1] = target: Estrogen receptor (Homo sapiens) (UniProt P03372); assay: qHTS assay to identify small molecule antagonists of the estrogen receptor alpha (ER-alpha) signaling pathway using the BG1 cell line in the presence of 0.1 nM 17-beta-estradiol (AID 1259244); also: nearly all actives have a fitted effect of over 50% in size; also: potency is read from the fitted curve at half-maximal effect
Chain of Estrogen receptor (Homo sapiens) (P03372 whole entry, looked up): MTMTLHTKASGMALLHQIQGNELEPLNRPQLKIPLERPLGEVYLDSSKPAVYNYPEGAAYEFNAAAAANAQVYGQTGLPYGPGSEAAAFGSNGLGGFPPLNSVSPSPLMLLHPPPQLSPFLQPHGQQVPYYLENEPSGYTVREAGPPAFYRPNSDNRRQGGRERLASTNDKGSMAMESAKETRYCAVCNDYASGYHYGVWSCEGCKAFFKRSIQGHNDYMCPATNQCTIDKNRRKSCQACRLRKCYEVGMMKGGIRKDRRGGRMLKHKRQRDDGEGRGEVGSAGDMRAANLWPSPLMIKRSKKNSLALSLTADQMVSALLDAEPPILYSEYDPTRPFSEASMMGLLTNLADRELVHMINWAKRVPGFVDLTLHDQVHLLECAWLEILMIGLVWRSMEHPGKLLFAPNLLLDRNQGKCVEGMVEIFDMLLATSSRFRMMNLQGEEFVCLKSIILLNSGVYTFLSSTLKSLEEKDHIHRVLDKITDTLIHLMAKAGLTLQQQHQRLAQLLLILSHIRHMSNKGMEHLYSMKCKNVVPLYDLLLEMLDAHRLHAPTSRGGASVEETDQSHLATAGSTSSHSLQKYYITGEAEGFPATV
Summary of the method: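 Luciferase signal from VM7Luc4E2 ERE-reporter cells, co-dosed with test compound and 0.1 nM final 17beta-estradiol for 22 h, read with ONE-Glo.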

[2] = qHTS assay to identify small molecule phospholipidosis (PLD) inducers (AID 1259344; active = well fitted curve in the direction sought with a large enough effect; an effect the other way counts as inactive or inconclusive)
Summary of the method: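 Image-based: LipidTOX Red pit count/intensity per well and per cell; HepG2, 24 h compound at 37 C, PFA fixation, Hoechst counterstain.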

[3] = qHTS assay to identify small molecule HDAC inhibitors (AID 1259364);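 also: wild-type HCT-116 cells with endogenous class I/II HDAC activity; top concentration of the series differs between compounds; nearly all actives have a fitted effect of over 45% in size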
Summary of the method: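 HCT-116 wt cells, 1,500/well, overnight attach. Compounds (DMSO) 2 h, 37 °C. HDAC-Glo I/II, 30 min RT. Luminescence.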

[4] = qHTS assay to identify small molecule HDAC inhibitors - cell viability counter screen (AID 1259365); also: series mostly up to about 92 µM; nearly all actives have a fitted effect of over 50% in size
Summary of the method: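 Luminescence from CellTiter-Glo, developed 30min at room temperature, reports viability of wild-type HCT-116 cells treated 2hr with compounds at 37 C and 5% CO2 after overnight plating.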

[5] = qHTS assay to identify small molecule antagonists of the sonic hedgehog signaling (Shh) pathway - cell viability counter screen (AID 1259367); also: nearly all actives have a fitted effect of over 55% in size; also: potency is read from the fitted curve at half-maximal effect
Summary of the method: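 Tox21 library chemicals were tested on a Gli1-Luc NIH/3T3 clone (2,000 cells/well) stimulated by conditioned medium; viability was quantified as fluorescence from CellTiter-Fluor reagent added at 23 hr.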

[6] = qHTS assay to identify small molecule antagonists of the sonic hedgehog signaling (Shh) pathway (AID 1259369; calls by dose curve; also: nearly all actives have a fitted effect of over 45% in size; also: potency is read from the fitted curve at half-maximal effect)
Summary of the method: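 Read-out is luminescence from a firefly luciferase gene controlled by the Gli1 response element, in 3T3Gli1-Luc cells pre-incubated 4hr then exposed to compounds and conditioned medium for 24hr.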

[7] = target: Estrogen receptor beta (Homo sapiens) (UniProt Q92731); assay: qHTS assay to identify small molecule agonists of the estrogen receptor beta (ER-beta) signaling pathway (AID 1259377; active = well fitted activation curve with a large enough effect in the signal ratio in the repeat runs, not every such curve was filed as active; the % refers to the signal ratio)
Chain of Estrogen receptor beta (Homo sapiens) (Q92731 whole entry, looked up): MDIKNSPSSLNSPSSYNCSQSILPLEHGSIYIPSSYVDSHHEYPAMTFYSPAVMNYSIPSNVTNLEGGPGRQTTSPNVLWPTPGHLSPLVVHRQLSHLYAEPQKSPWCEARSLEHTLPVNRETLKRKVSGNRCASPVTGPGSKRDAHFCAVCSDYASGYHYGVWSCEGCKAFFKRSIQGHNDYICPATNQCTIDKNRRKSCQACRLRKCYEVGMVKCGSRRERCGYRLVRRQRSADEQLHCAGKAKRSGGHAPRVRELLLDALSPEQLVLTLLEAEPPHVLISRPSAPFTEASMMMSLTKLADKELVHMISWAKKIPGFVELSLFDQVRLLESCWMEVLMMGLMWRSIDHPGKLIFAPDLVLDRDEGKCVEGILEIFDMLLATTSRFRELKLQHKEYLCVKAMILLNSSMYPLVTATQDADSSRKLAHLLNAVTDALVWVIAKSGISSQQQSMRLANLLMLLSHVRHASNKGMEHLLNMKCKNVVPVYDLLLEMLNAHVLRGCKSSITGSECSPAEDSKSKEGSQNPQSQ
Summary of the method: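 HEK293T ER-beta-UAS-bla; 2% charcoal-stripped FBS; cells pre-incubated 6 hr, compound 16 hr, 37C/5% CO2; LiveBLAzer B/G FRET substrate 2 h RT; fluorescence intensity read.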

[8] = target: Estrogen receptor beta (Homo sapiens) (UniProt Q92731); assay: qHTS assay to identify small molecule antagonists of the estrogen receptor beta (ER-beta) signaling pathway (AID 1259378; active = well fitted inhibition curve with a large enough effect in the signal ratio in the repeat runs, not every such curve was filed as active; the % refers to the signal ratio)
Summary of the method: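 ER-beta-UAS-bla HEK293T cells in 2% charcoal-stripped FBS medium treated with compound plus 1nM final 17-beta-estradiol for 16 hr at 37C. Beta-lactamase reporter read by FRET substrate fluorescence after 2 hours at room temperature.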

[9] = qHTS assay to identify small molecule antagonists of the estrogen receptor beta (ER-beta) signaling pathway - cell viability counter screen (AID 1259382); also: nearly all actives have a fitted effect of over 55% in size; also: potency is read from the fitted curve at half-maximal effect; as to activity change, negative = cytotoxicity: series mostly up to about 92 µM
Summary of the method: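 CellTiter-Glo ATP luminescence measured after the LiveBLAzer read in the same wells; ER-beta-UAS-bla HEK293T cells, 16 hr compound treatment with 1nM 17-beta-estradiol agonist at 37C, 5% CO2.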

[10] = target: Estrogen receptor (Homo sapiens) (UniProt P03372); assay: qHTS assay to identify small molecule agonists of the estrogen receptor alpha (ER-alpha) signaling pathway in the presence of an antagonist (AID 1259383; calls by dose curve; also: top concentration of the series differs between compounds; nearly all actives have a fitted effect of over 15% in size)
Summary of the method: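 Luminescent ERE-luciferase reporter, VM7Luc4E2 cells (endogenous ER-alpha); 10.0nM ICI-182,780 final; 15-point compound titration; 22hr at 37C; ONE-Glo, 30min RT.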

[11] = qHTS assay to identify small molecule agonists or antagonists of the thyroid stimulating hormone receptor (TSHR) signaling pathway - wild type cell line counter screen (AID 1259384; calls by dose curve)
Summary of the method: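 Wild-type Hek293 cells, 800/well, 18 h at 37C, then compound with Ro20-1724 for 30 min RT. cAMP by HTRF (cAMP-d2/anti-cAMP cryptate), 1 h RT, fluorescence read. 15 concentrations, triplicates.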

[12] = qHTS assay to identify small molecule agonists of the estrogen receptor alpha (ER-alpha) signaling pathway in the presence of an antagonist - cell viability counter screen (AID 1259386);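 also: cells exposed to compounds for 22 h at 37 °C before the viability read; nearly all actives have a fitted effect of over 30% in size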; also: potency is read from the fitted curve at half-maximal effect; as to activity change, negative = cytotoxicity: series mostly up to about 92 µM
Summary of the method: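 Using estrogen-depleted VM7Luc4E2 cells, the 15-concentration compound series was applied together with 10.0nM ICI-182,780 and incubated 22hr at 37C/5% CO2. Cell viability was then scored by CellTiter-Fluor.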

[13] = target: Progesterone receptor (Homo sapiens) (UniProt P06401); assay: qHTS assay to identify small molecule agonists of the progesterone receptor (PR) signaling pathway (AID 1346784; calls by dose curve; also: nearly all actives have a fitted effect of over 30% in size)
Chain of Progesterone receptor (Homo sapiens) (P06401 whole entry, looked up): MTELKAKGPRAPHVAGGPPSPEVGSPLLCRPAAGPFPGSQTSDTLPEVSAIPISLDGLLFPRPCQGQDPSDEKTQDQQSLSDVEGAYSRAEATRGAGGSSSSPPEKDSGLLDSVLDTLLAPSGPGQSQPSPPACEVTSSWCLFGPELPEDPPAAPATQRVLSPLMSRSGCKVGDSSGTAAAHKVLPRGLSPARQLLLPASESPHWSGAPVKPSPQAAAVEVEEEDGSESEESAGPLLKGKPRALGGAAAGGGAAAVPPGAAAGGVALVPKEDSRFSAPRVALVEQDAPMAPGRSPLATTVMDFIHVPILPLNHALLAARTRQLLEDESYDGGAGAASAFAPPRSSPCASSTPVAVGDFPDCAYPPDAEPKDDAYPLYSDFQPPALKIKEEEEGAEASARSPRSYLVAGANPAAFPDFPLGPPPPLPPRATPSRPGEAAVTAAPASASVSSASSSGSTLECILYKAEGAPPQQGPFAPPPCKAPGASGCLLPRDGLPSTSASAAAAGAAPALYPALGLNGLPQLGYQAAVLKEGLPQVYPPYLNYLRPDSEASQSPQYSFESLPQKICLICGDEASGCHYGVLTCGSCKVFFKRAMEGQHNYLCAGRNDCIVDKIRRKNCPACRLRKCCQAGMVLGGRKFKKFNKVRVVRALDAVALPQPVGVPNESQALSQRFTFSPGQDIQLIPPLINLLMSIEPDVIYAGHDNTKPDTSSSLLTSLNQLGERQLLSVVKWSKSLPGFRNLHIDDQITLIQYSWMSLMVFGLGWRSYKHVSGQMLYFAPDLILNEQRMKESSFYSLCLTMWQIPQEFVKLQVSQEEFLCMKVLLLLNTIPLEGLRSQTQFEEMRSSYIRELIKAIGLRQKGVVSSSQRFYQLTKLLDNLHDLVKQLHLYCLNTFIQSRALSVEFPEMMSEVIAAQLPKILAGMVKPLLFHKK
Summary of the method: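 Beta-lactamase reporter read-out: after 16 hr compound treatment at 37C and a further 2 hr at room temperature with LiveBLAzer B/G FRET substrate, fluorescence was measured in PR-UAS-bla HEK 293T cells grown in 2% charcoal-stripped serum.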

[14] = target: Progesterone receptor (Homo sapiens) (UniProt P06401); assay: qHTS assay to identify small molecule antagonists of the progesterone receptor (PR) signaling pathway (AID 1346795; active = well fitted inhibition curve with a large enough effect in the signal ratio in the repeat runs, not every such curve was filed as active; the % refers to the signal ratio; also: potency is read from the fitted curve at half-maximal effect)
Summary of the method: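 Read-out is fluorescence from the LiveBLAzer B/G FRET substrate, cleaved by a UAS-controlled beta-lactamase in PR-UAS-bla HEK293T cells after 16 hr exposure to compound plus 1 nM promegestone (final), followed by 2 hr at room temperature.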

[15] = qHTS assay to identify small molecule agonists of the sonic hedgehog signaling (Shh) pathway - cell viability counter screen (AID 1259366); also: nearly all actives have a fitted effect of over 50% in size; also: potency is read from the fitted curve at half-maximal effect
Summary of the method: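 Cytotoxicity counter screen run in the same wells as the Shh reporter assay. NIH/3T3 cells carrying a Gli1 response element–driven luciferase were treated with DMSO-dissolved compounds for 24hr, and live-cell protease activity was measured with CellTiter-Fluor.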

[16] = qHTS assay to identify small molecule agonists of the sonic hedgehog signaling (Shh) pathway (AID 1259368; calls by dose curve;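 also: NIH/3T3-derived 3T3Gli1-Luc cells carrying a stable Gli1-driven firefly luciferase reporter; series mostly up to about 92 µM; nearly all actives have a fitted effect of over 15% in size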)
Summary of the method: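 Following a 24 hr incubation with DMSO-dissolved compounds at 37 C, 5% CO2, Gli1-Luc NIH/3T3-derived cells received luciferase reagent for 30 min at room temperature prior to luminescence measurement.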

[17] = qHTS assay to identify small molecule agonists of the androgen receptor (AR) signaling pathway in the presence of an antagonist - cell viability counter screen (AID 1259379); also: nearly all actives have a fitted effect of over 25% in size; also: potency is read from the fitted curve at half-maximal effect;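 as to activity change, negative = cytotoxicity: MDA-kb2 human breast cancer cells carrying an MMTV luciferase reporter; series mostly up to about 92 µM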
Summary of the method: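 Each compound was tested at 15 concentrations on MDA-kb2 cells in the presence of 3.0uM nilutamide. Viability was measured by CellTiter-Fluor fluorescence after a 16 hr incubation at 37C in a CO2-free atmosphere.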

[18] = qHTS assay to identify small molecule agonists of the estrogen receptor beta (ER-beta) signaling pathway - cell viability counter screen (AID 1259380); also: nearly all actives have a fitted effect of over 30% in size; also: potency is read from the fitted curve at half-maximal effect
Summary of the method: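 Compounds dissolved in DMSO were pin-transferred onto ER-beta-UAS-bla HEK293T cells that had settled 6 hr, and exposure ran 16 hr at 37C. Following the reporter read, CellTiter-Glo luminescence after 30 min at room temperature indicated cytotoxicity.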

[19] = target: Androgen receptor (Homo sapiens) (UniProt P10275); assay: qHTS assay to identify small molecule agonists of the androgen receptor (AR) signaling pathway in the presence of an antagonist (AID 1259381; calls by dose curve; also: nearly all actives have a fitted effect of over 15% in size)
Chain of Androgen receptor (Homo sapiens) (P10275 whole entry, looked up): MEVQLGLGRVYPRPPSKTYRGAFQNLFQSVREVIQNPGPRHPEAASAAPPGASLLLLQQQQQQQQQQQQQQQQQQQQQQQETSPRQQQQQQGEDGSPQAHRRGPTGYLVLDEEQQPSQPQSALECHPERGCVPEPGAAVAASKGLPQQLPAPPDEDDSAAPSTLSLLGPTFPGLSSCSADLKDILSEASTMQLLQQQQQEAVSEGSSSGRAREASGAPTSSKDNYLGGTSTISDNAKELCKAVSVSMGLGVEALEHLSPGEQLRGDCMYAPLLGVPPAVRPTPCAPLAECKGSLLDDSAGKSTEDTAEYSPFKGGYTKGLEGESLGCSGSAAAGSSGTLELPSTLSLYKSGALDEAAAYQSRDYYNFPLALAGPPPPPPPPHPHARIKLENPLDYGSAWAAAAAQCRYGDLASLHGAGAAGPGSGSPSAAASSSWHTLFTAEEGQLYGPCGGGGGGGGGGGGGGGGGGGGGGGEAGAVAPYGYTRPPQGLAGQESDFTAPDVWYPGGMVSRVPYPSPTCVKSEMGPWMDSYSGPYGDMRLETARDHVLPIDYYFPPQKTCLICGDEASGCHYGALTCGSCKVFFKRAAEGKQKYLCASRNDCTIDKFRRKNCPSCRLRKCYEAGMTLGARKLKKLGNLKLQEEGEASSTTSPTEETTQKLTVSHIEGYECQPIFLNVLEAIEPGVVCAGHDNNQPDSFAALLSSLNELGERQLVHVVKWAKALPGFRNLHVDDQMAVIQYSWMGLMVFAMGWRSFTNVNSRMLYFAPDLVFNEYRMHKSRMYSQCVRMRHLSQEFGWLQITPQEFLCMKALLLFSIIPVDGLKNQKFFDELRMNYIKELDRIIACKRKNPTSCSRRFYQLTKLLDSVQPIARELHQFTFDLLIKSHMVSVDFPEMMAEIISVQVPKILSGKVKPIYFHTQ
Summary of the method: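 Plated MDA-kb2 cells (3,000/well) were pre-incubated 5hr, given nilutamide (3.0uM final) or buffer, then dosed with compounds in DMSO at 15 concentrations. Luciferase activity was quantified by luminescence after 16hr at 37C.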

[20] = target: Thyrotropin receptor (Homo sapiens) (UniProt P16473); assay: qHTS assay to identify small molecule antagonists of the thyroid stimulating hormone receptor (TSHR) signaling pathway (AID 1259385; calls by dose curve; also: nearly all actives have a fitted effect of over 20% in size)
Chain of Thyrotropin receptor (Homo sapiens) (P16473 whole entry, looked up): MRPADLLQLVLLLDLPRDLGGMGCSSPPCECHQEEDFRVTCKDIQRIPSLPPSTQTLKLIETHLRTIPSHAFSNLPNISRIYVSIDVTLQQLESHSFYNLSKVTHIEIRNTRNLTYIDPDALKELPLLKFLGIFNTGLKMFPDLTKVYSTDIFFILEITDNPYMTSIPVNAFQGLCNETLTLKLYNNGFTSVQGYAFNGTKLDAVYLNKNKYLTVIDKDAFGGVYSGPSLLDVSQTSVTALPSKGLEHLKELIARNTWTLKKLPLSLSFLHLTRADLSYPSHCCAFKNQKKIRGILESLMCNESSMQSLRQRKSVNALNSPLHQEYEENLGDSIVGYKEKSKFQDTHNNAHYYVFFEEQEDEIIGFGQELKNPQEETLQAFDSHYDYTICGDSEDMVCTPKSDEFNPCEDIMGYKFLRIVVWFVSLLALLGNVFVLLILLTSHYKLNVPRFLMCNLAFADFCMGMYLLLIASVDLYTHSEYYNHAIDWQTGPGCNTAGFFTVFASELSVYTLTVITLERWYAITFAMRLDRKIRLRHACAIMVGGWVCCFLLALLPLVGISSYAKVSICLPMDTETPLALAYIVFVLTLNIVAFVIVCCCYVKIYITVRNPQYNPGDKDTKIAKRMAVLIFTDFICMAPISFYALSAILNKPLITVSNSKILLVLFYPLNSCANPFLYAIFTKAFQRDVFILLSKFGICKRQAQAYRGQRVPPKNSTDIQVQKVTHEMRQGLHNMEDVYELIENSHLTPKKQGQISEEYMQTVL
Summary of the method: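 TSHR-HEK293 cells (800/well) plated 18 h, then compounds with Ro20-1724 and TSH at 1.5 ng/mL final, 30 min at room temperature. cAMP quantified by HTRF (cAMP-d2/anti-cAMP-cryptate, 1 h); 15 concentrations in triplicate.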
% is scaled to controls: 0 for no effect and ±100 for the full control effect.

CCCCOc1ccc(C(=O)CCN2CCCCC2)cc1
inactive: Potency [1] | Potency [2] | Potency [3] | Potency [4] | Potency [5] | Potency [6] | Potency [7] | Potency [8] | Potency [9] | Potency [10] | outcome [11] | Potency [12] | outcome [13] | Potency [14]

NC1(c2ccc(-c3nc4ccn5c(=O)[nH]nc5c4cc3-c3ccccc3)cc2)CCC1
inactive: Potency [1] | Potency [2] | Potency [3] | Potency [4] | Potency [16] | Potency [7] | Potency [10] | outcome [11] | outcome [13] | Potency [14]
active: Potency [15] 13.3 µM | Potency [17] 16.8 µM | Potency [18] 1.19 µM | Potency [9] 2.11 µM

C[C@@H]1CC[C@H]2C(C)(C)[C@H]3C[C@@]12CC[C@@]3(C)O
inactive: Potency [1] | Potency [3] | Potency [4] | Potency [15] | Potency [5] | Potency [16] | Potency [6] | Potency [7] | Potency [8] | Potency [17] | Potency [18] | Potency [19] | Potency [9] | Potency [10] | outcome [11] | Potency [20] | Potency [12] | outcome [13]

O=S(=O)(O)c1cc(S(=O)(=O)O)c2ccc3c(S(=O)(=O)O)cc(S(=O)(=O)O)c4ccc1c2c43
inactive: activity change, negative = inhibition [1] 0.118% [at 19 µM] | activity change, negative = inhibition [3] 4.2% [at 19 µM] | activity change, negative = cytotoxicity [4] 1.04% [at 19 µM] | viability change, negative = cytotoxic [15] 1.66% [at 19 µM] | viability change, negative = cytotoxic [5] 0.116% [at 19 µM] | activity change [16] -2.01% [at 18.9 µM, stronger effect = higher value] | activity change, negative = inhibition [6] 2.19% [at 19 µM] | activation [7] -3.15% [at 19 µM] | activity, negative = inhibition [8] -6.24% [at 19 µM] | activity change, negative = cytotoxicity [17] 1.33% [at 19 µM] | activity change, negative = cytotoxicity [18] 1.19% [at 19 µM] | activation [19] 3.07% [at 19 µM] | activity change, negative = cytotoxicity [9] 6.71% [at 19 µM] | activation [10] -1.94% [at 19 µM] | cAMP activity change [11] 5.29% [at 18.9 µM] | activity change, negative = cytotoxicity [12] -2.62% [at 19 µM] | activation [13] -0.344% [at 19 µM] | activity change, negative = inhibition [14] 5.54% [at 18.9 µM]

CCOCOCC
inactive: Potency [1] | Potency [3] | Potency [4] | Potency [15] | Potency [5] | Potency [16] | Potency [6] | Potency [7] | Potency [8] | Potency [17] | Potency [18] | Potency [19] | Potency [9] | Potency [10] | outcome [11] | Potency [20] | Potency [12] | outcome [13] | Potency [14]

CSc1ccc2c(c1)N(CCC1CCCCN1C)c1ccccc1S2 (stereo not drawn)
68.3 µM (active) and inactive: Potency [12]
54.3 µM (active) and inactive: Potency [1]
inactive: Potency [2] | Potency [3] | Potency [4] | Potency [16] | Potency [10] | outcome [11]
active: Potency [15] 15.3 µM and 29.8 µM | Potency [5] 21.6 µM and 29.8 µM | Potency [6] 5.43 µM and 11.9 µM | Potency [17] 54.3 µM and 29.8 µM | Potency [18] 19.3 µM and 18.8 µM

Cc1cc2c(C(C)C)c(O)c(O)c(C=O)c2c(O)c1-c1c(C)cc2c(C(C)C)c(O)c(O)c(C=O)c2c1O
active: Potency [17] 29.8 µM | Potency [18] 13.3 µM | Potency [9] 23.7 µM | Potency [14] 13.3 µM
inactive: Potency [1] | Potency [2] | Potency [3] | Potency [4] | Potency [16] | Potency [10] | outcome [11] | Potency [20]
